Screening results from PubChem.
Wnt bcat act = Wnt/beta-catenin pathway activators, primary screen, cell-based, plate reader, single point. Wnt/beta-catenin reporter cell assay, activator. activation, % at 9.35 µM. 300,000 tested, 1.2% active. AID 743398, 2014; in the data active = activation above about 30%, passing the limit was not always enough; inconclusive = no clear call, values can overlap the other calls;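 note: 0% = neutral control wells and 100% = positive control wells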
MITF TRPM1 HTS = activators of MITF-driven TRPM1 promoter reporter, primary screen, cell-based, SK-MEL-5, luciferase, single point; activation, % at 12.5 µM; 300,000 tested, 0.75% active; SK-MEL-5 TRPM1-promoter luciferase, 24 h; % of positive control, neutral wells = 0;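 active = mean activation of at least 80% with every replicate also reaching 80%; inconclusive = mean reaches 80% but some replicate falls short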;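 note: 0% = neutral control wells and 100% = parthenolide positive control wells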
esBAF inh = Bmi1 luciferase reporter increase in mESCs, primary screen, esBAF inhibitor project, mouse ES cells, Bmi1 luciferase knock-in, single point; 24 h; 100% = twice the neutral-well signal; reporter increase, % at 12.5 µM; 350,000 tested, 2% active; AID 602393, 2012; in the data active = activation above about 40%; inconclusive = no clear call, values can overlap the other calls;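 note: 0% = median of the plate's neutral control wells and 100% = double that signal; a rise in the Bmi1 reporter signal indicates esBAF inhibition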
HIV Env fusion = inhibitors of HIV-1 Env-driven cell-cell fusion, primary screen, HeLa-JRFL effector, CEM21 target cells, luciferase; inhibition, % at 12.3 µM; 360,000 tested, 1.1% active;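 active = mean replicate inhibition score of at least 50 and every replicate individually at or above 50; inconclusive = only one of the two criteria met; inactive = mean below 50 and not all replicates reaching 50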;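 note: 0% = plate neutral controls and 100% = maraviroc near 300 nM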
miR122 inh = miR-122 Renilla sensor signal increase in Huh7, primary screen, miR-122 inhibitor project, cell-based, single point, plate reader. Huh7 miR-122 Renilla luciferase sensor, 48 h; neutral wells = 0, positive control = 100. activation (reporter increase), % at 12.5 µM. AID 602342, 2012. 340,000 tested, 0.3% active;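 active = mean replicate activation score at least 90 and every replicate individually at or above 90; inconclusive = only one of the two criteria met; inactive = neither criterion met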;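 note: higher luciferase means less miR-122 activity so hits act as miR-122 inhibitors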
Active calls of the source: *; [ ] = dose if it differs, or a comment. Sampled rows, rich in hits. Any-hit rate of the full collection: about 3.4%.

How did CCOc1ccc(NC(=O)CNC(=O)Cc2ccccc2)cc1 do in these assays?
Wnt bcat act: 1; MITF TRPM1 HTS: -4; esBAF inh: -6; HIV Env fusion: -10

Results for C[C@H](CO)N1C[C@H](C)[C@H](CN(C)C(=O)Nc2cccc3ccccc23)Oc2ccc(NC(=O)Nc3cccc4ccccc34)cc2CC1=O ?
esBAF inh: -4; HIV Env fusion: 11[16.7 µM]; miR122 inh: -3[16.7 µM]

What do the screens show for `CCC(CC)c1nnc(NC(=O)c2ccc3c(c2)OCO3)s1`?
Wnt bcat act: 7; MITF TRPM1 HTS: 79; esBAF inh: 58*; HIV Env fusion: -11

Results for COc1cc(OC)cc(C(=O)N2CCCc3ccccc32)c1 ?
Wnt bcat act: 9; MITF TRPM1 HTS: -17; esBAF inh: -1

Results for COc1ccc(NC(=O)c2cccc(OS(=O)(=O)N(C)C)c2)cc1 ?
Wnt bcat act: 55*; MITF TRPM1 HTS: 49; esBAF inh: 26; HIV Env fusion: -61; miR122 inh: -4

What do the screens show for `CCOc1ccc(NC(=O)c2ccccc2CO)cc1`?
MITF TRPM1 HTS: 45; esBAF inh: inconclusive; miR122 inh: -4

How did CCCCNC(=O)c1cc(-c2ccc3c(c2)OCO3)on1 do in these assays?
Wnt bcat act: 10; MITF TRPM1 HTS: 74; esBAF inh: 15; HIV Env fusion: -10

Results for CN(C)CC(=O)Nc1ccc2c(c1)[C@H]1C[C@H](CC(=O)NCC3CC3)O[C@@H](CO)[C@H]1O2 ?
esBAF inh: 6; HIV Env fusion: -11[16.7 µM]; miR122 inh: 0[16.7 µM]

How did Cc1ccc(CONC(=O)c2ccc(C)cc2)cc1 do in these assays?
Wnt bcat act: 38*; MITF TRPM1 HTS: 95*; esBAF inh: 44*; miR122 inh: -2

How did C[C@@H]1CN([C@H](C)CO)C(=O)c2cc(C#CCN(C)C)cnc2O[C@@H]1CN(C)C(=O)c1ccc2c(c1)OCO2 do in these assays?
esBAF inh: -2; HIV Env fusion: 2[16.7 µM]

Results for Clc1ccccc1-c1nnc(-c2ccccc2Cl)o1 ?
Wnt bcat act: 29; MITF TRPM1 HTS: inconclusive; esBAF inh: 71*; HIV Env fusion: -168; miR122 inh: 1

Results for CC(C)(C)C1CCc2onc(C(=O)NCc3ccc(F)cc3)c2C1 (centres undefined) ?
MITF TRPM1 HTS: 1; esBAF inh: -3; HIV Env fusion: 76*; miR122 inh: 1

How did COc1cc(/C=N/NS(=O)(=O)c2ccc(C)cc2)ccc1OCc1ccc(C(=O)O)cc1 do in these assays?
Wnt bcat act: -18; MITF TRPM1 HTS: -70; HIV Env fusion: 72*

What do the screens show for `C[C@@H]1CN([C@H](C)CO)C(=O)c2cc(NC(=O)c3ccccc3)ccc2O[C@@H](C)CCCCO[C@H]1CN(C)Cc1ccc(C(=O)O)cc1`?
esBAF inh: -3; HIV Env fusion: 0[16.7 µM]; miR122 inh: 4[16.7 µM]

How did N/C(=N\OC(=O)COc1ccc2ccccc2c1)c1ccccn1 do in these assays?
Wnt bcat act: 36*; MITF TRPM1 HTS: 56; esBAF inh: 103*; HIV Env fusion: -21; miR122 inh: -4

Results for COc1ccc(OC)c(CNc2ccc3c(c2)CCC3)c1 ?
Wnt bcat act: 0; esBAF inh: 46*; HIV Env fusion: -10; miR122 inh: 16

Results for CN(C)CC(=O)N[C@H]1CC[C@H](CCn2cc(C3CCCC3)nn2)O[C@H]1CO ?
esBAF inh: 1; HIV Env fusion: -7[16.7 µM]

What do the screens show for `COc1ccc(OCC(=O)N/N=C\c2ccco2)cc1`?
Wnt bcat act: -1; MITF TRPM1 HTS: -3; HIV Env fusion: -1

How did O=C(c1ccc(Cl)s1)N1CCN(c2nc3ccccc3s2)CC1 do in these assays?
Wnt bcat act: -4; MITF TRPM1 HTS: -4; esBAF inh: 18; HIV Env fusion: 77*; miR122 inh: 5

What do the screens show for `Cn1cnc2cc(NCc3ccccc3Cl)ccc21`?
Wnt bcat act: 14; MITF TRPM1 HTS: inconclusive; esBAF inh: 51*; HIV Env fusion: -5

What do the screens show for `Cc1noc(C)c1NC(=O)Nc1ccc2c(c1)C(=O)N([C@H](C)CO)C[C@@H](C)[C@@H](CN(C)S(=O)(=O)c1ccc(F)cc1)OCCCC[C@H](C)O2`?
esBAF inh: 4; HIV Env fusion: 5[16.7 µM]; miR122 inh: 0[16.7 µM]

How did CCNC(=O)[C@@H]1[C@@H](CO)[C@@H]2Cn3c(ccc(-c4ccccc4)c3=O)[C@@H]2N1C(=O)C1CC1 do in these assays?
esBAF inh: -3; miR122 inh: 2[16.7 µM]

Results for N#Cc1ccc(NC(=O)Nc2ccc(Oc3ccc(NC(=O)Nc4ccc(C#N)cc4)cc3)cc2)cc1 ?
Wnt bcat act: -11; MITF TRPM1 HTS: -64; esBAF inh: -32; HIV Env fusion: 64*; miR122 inh: -30

How did C[C@@H]1CN([C@@H](C)CO)C(=O)c2cccc(NC(=O)C3CC3)c2O[C@H]1CN(C)S(=O)(=O)c1ccc(Cl)cc1 do in these assays?
esBAF inh: -1; miR122 inh: -5[16.7 µM]

What do the screens show for `C[C@@H]1CN([C@@H](C)CO)C(=O)c2cccc(NS(=O)(=O)c3ccc(F)cc3)c2O[C@H]1CN(C)C(=O)Nc1ccc(C(F)(F)F)cc1`?
esBAF inh: 3; HIV Env fusion: 22[16.7 µM]; miR122 inh: 3[16.7 µM]

Results for CCSC1=C(C#N)C(c2ccc(Cl)cc2)C2=C(CCCC2=O)N1 (centres undefined) ?
esBAF inh: 5; HIV Env fusion: 58*; miR122 inh: 10

Results for CC(=O)N(C)C[C@@H]1Oc2cc(C3=CCCCC3)ccc2S(=O)(=O)N([C@@H](C)CO)C[C@H]1C ?
HIV Env fusion: 15[16.7 µM]; miR122 inh: 3[16.7 µM]

Results for COc1cc(C=O)ccc1OCc1ccc(Cl)nc1 ?
Wnt bcat act: 38*; MITF TRPM1 HTS: 64; esBAF inh: 63*; HIV Env fusion: -66; miR122 inh: 3

Results for Cc1ccc(-n2nnc(-c3nccn3C)n2)cc1 ?
Wnt bcat act: 6; MITF TRPM1 HTS: -2; esBAF inh: -58; HIV Env fusion: -20; miR122 inh: -11

What do the screens show for `COc1ccc(OC)c(-c2cc(C3CCN(c4cc(Cl)nc(N)n4)CC3)[nH]n2)c1`?
Wnt bcat act: -12; esBAF inh: -10; HIV Env fusion: 63*; miR122 inh: -46

Results for COc1cccc(N=Nc2c(C)[nH]n(-c3ccccc3)c2=O)c1 ?
Wnt bcat act: -1; esBAF inh: 35; HIV Env fusion: -18

Results for Cc1ccc(CNC(=O)CCC(=O)c2cccs2)cc1 ?
MITF TRPM1 HTS: -6; esBAF inh: 0; HIV Env fusion: 0; miR122 inh: 1

What do the screens show for `c1ccc(-c2cnc(-c3ccccn3)nn2)cc1`?
Wnt bcat act: 46*; MITF TRPM1 HTS: 49; esBAF inh: -15; HIV Env fusion: 13; miR122 inh: -3
